Source: PubChem BioAssay AID588856 (National Center for Advancing Translational Sciences (NCATS), 2011)
Screen size: about 410,000 compounds; about 3,100 (0.76%) were called active. The sample holds actives, similar compounds and a random draw of the others, so the mix is not that of the screen. Calls follow the shape of the dose curve; as a rule, active = well fitted cell-killing curve with a large enough effect; inactive = no such curve, though single readings can be large or run the other way.

Experiment: qHTS for Inhibitors of TGF-b: Cytotox Counterscreen
Settings: HepG2 CAGA-GFP viability, ATP luminescence, 18 h; series mostly up to 46.1 µM; activity change, negative = cytotoxicity: at the top concentration
Outline: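 HepG2 CAGA-GFP cells (1000/well, DMEM with 1% FBS) received compound, then TGF-beta at 500 pg/mL final, and were incubated 18 hours at 37 degrees C. Viability was read by CellTiter-Glo luminescence. Media-only wells were set as complete cell-killing and DMSO as no toxicity.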
Potency is read from the fitted curve at half-maximal effect.

| SMILES | Potency | activity change, negative = cytotoxicity |
| --- | --- | --- |
| CCCC(O)(CCC)C(=O)NN(C(=O)CCl)c1cccc(C)c1 | 20 µM (active) | – |
| O=C(CC(O)(C(F)(F)F)C(F)(F)F)Nc1ccc(Cl)c(Cl)c1 | 10 µM (active) | – |
| CCOCCn1ccc2c(OCC(=O)NCc3ccc(C)cc3)cccc2c1=O | – | -4% (inactive) |
| CCCc1nc2scc(-c3ccc(C)cc3)c2c(=O)n1N | – | 26.8% (inactive) |
| N=c1n(CCc2ccccc2)c2ccccc2n1Cc1ccccc1F | – | 3.66% (inactive) |
| CCCCn1nc(C(=O)Nc2cccc(C(=O)NC3CC3)c2)c2ccccc2c1=O | – | 0.488% (inactive) |
| COc1ccc(-c2cn3nc(N4CCC(C(=O)Nc5cccc(C)c5C)CC4)sc3n2)cc1 | – | -1.02% (inactive) |
| O=C(c1cnn2c1NC(=C1CC1)C=C2C(F)F)N1CCc2ccccc2C1 | – | -9.79% (inactive) |
| O=C(CSc1nc2ccc(Nc3nc(N4CCOCC4)nc(N4CCOCC4)n3)cc2s1)NCc1ccco1 | – | -31.4% (inactive) |
| O=C(NCc1ccccc1)C(=O)NCC(c1ccco1)S(=O)(=O)c1ccc(Cl)cc1 (stereo unspecified) | – | -15.4% (inactive) |
| CCOC(=O)c1ccc(N2C(=O)c3n[nH]c(C)c3C2c2ccc(O)c(OC)c2)cc1 (stereo unspecified) | – | -22.1% (inactive) |
| CN(C)c1ccc(/C=C/c2sc3ccccc3[n+]2C)cc1 | – | -41.5% (inactive) |
| CC(C)c1ccc2c(c1)c(SC(C)(C)C)c(CC(C)(C)C(=O)O)n2Cc1ccc(Cl)cc1 | 10 µM (active) | – |
| CCOc1ccccc1N(CC)C(=O)c1cc2ccc3cccnc3c2[nH]1 | 12.6 µM (active) | – |
| O=C(NCCCN1CCN(c2cccc(Cl)c2)CC1)c1nnc(Cc2ccc(F)cc2Cl)o1 | 11.2 µM (active) | – |
| Cn1nnnc1SCc1cc(=O)[nH]c2ccccc12 | – | 4.53% (inactive) |
| CN(C)CCCN(C(=O)c1ccc(S(=O)(=O)N2CCCCCC2)cc1)c1nc2ccc(Br)cc2s1 | 22.4 µM (active) | – |
| COc1ccc(CCNCc2c(-c3ccccc3)n(C)c3ccccc23)cc1 | 12.6 µM (active) | – |
| CC1(C)CC(=O)c2cc(C(=O)NCc3ccccc3)c(=O)[nH]c2C1 | – | -16.3% (inactive) |
| OC(CBr)CN1CCCCC1 (stereo unspecified) | – | 7.58% (inactive) |
| NC(Cc1ccc(F)cc1)c1csc(Nc2nncc3ccccc23)n1 (stereo unspecified) | 15.8 µM (active) | – |

| SMILES | Potency | activity change, negative = cytotoxicity |
| --- | --- | --- |
| O=C(Nc1cccc(-c2cccc(Cl)c2)c1)C1CCN(C2CCC2)CC1 | – | -73.6% (inactive) |
| OCc1cnc(SCc2ccc(F)cc2)n1Cc1ccc(F)cc1 | – | -24.2% (inactive) |
| CCOC(=O)C1CCCN(C(=O)c2ccc3c(c2)sc2nc(-c4ccc(CC)cc4)cn23)C1 (stereo unspecified) | – | -20.7% (inactive) |
| CCOc1ccc(C(=O)/C=C/c2cn(CC(O)CN3CCCCCC3)c3ccccc23)cc1 (stereo unspecified) | 11.2 µM (active) | – |
| Cc1ccc(Cl)cc1NC(=O)/C(C#N)=C\c1cn(Cc2ccc(F)cc2)c2ccccc12 | – | -32.7% (inactive) |
| COc1ccc(NC(=O)Nc2cccc(-c3noc(C)n3)c2)cc1 | – | -21.4% (inactive) |
| CN(NC(=O)c1ccccc1F)c1nc(C(F)(F)F)nc2ccccc12 | – | -1.05% (inactive) |
| Cc1ccc2ccc3c(c2n1)NS(=O)(=O)c1ccccc1-3 | – | 28.5% (inactive) |
| Cc1ccc(C)c(S(=O)(=O)c2nnn3c2nc(N2CCOCC2)c2sccc23)c1 | – | -0.494% (inactive) |
| CCOC(=O)c1c(NC(=O)C2CCN(S(=O)(=O)c3ccc(Cl)cc3)CC2)sc2c1CCCC2 | – | 7.04% (inactive) |
| CCC(=O)N1CCc2cc(S(=O)(=O)NC(C(=O)Nc3ccc(C(C)=O)cc3)C(C)C)ccc21 (stereo unspecified) | – | -14.7% (inactive) |
| Cc1nc2c(OCc3ccc(Cl)cc3Cl)cccn2c1N(C)CC1CC1 | 11.2 µM (active) | – |
| Cc1ccc(N(C)C(=O)C2CCN(S(=O)(=O)c3ccc4c(c3)CCCN4C(=O)C3CCC3)CC2)cc1 | – | -11.8% (inactive) |
| Cc1cccc(NC(=O)c2ccc([N+](=O)[O-])o2)c1 | 22.4 µM (active) | – |
| Cc1ccc(CNC(=O)CCc2c(C)nc3c(c(C)nn3-c3ccccc3)c2C)cc1 | – | -0.273% (inactive) |
| CC(C)(C)OC(=O)N(Cc1ccco1)S(=O)(=O)c1ccccc1Br | – | 49% (inactive) |
| CC1CCCCN1S(=O)(=O)c1ccc(F)c(C(=O)Nc2ccccc2C(F)(F)F)c1 (stereo unspecified) | – | -15% (inactive) |
| O=C(C[n+]1ccncc1)c1ccc2c(c1)CCCC2 | – | -2.25% (inactive) |
| CCn1c(CC(=O)Nc2ccc(C)cc2)nnc1SCC(=O)Nc1nc(C)cs1 | – | -0.792% (inactive) |
| CCOCCCNC(=O)c1cn(CC)c2ccc(S(=O)(=O)N3CCc4ccccc4C3)cc2c1=O | – | -29% (inactive) |
| Cc1ccc(-c2cnc(C3CC3)o2)cc1S(=O)(=O)Nc1cccc(C)c1C | – | 1.81% (inactive) |

| SMILES | Potency | activity change, negative = cytotoxicity |
| --- | --- | --- |
| Cn1cc(C(=O)c2ccc(Cl)cc2Cl)cc1C(=O)NN | – | -0.199% (inactive) |
| CSc1nc(Nc2ccc(F)cc2)cc(-c2ccccc2)n1 | – | -48.3% (inactive) |
| CCn1c(=O)c2cc(C(=O)NCCc3ccc(Cl)cc3)sc2c2ccccc21 | – | 3.83% (inactive) |
| CCc1nnc(NS(=O)(=O)c2ccc(NC(=S)NC(=O)/C=C/c3cccs3)cc2)s1 | – | -1.11% (inactive) |
| Cc1[nH]n(-c2ccc([N+](=O)[O-])cc2)c(=O)c1C=NCCN1CCN(C(=O)c2ccccc2F)CC1 | 2 µM (active) | – |
| COc1ccc(Cn2c(C(=O)O)c(CNCCc3cccs3)c3ccc(OC)cc32)cc1 | – | -6.96% (inactive) |
| COc1cccc(CN(C)CC(O)COC(c2ccccc2)c2ccccc2C)c1 (stereo unspecified) | – | -80.7% (inactive) |
| CC(C)(CNC(=O)Cc1ccc(Cl)cc1Cl)N1CCOCC1 | – | 4.49% (inactive) |
| O=C(NC1CC(=O)N(c2ccc(F)cc2)C1)c1ccc(S(=O)(=O)N2CCCC2)cc1 (stereo unspecified) | – | -8.93% (inactive) |
| O=c1[nH]c2cc(Br)ccc2n2cccc12 | – | 0.445% (inactive) |
| CC1CCN(S(=O)(=O)c2ccc3c(ccn3CCC(=O)NCc3ccc(N(C)C)cc3)c2)CC1 | – | -26.5% (inactive) |
| CCOC(=O)c1scc(-c2ccccc2)c1S(=O)(=O)Nc1ccccc1F | – | -27.7% (inactive) |
| O=C(Cn1cc(/C=N/NC(=O)c2cccc(C(F)(F)F)c2)c2ccccc21)Nc1ccc(F)cc1 | – | -34.7% (inactive) |
| Cc1ccc2c(c1)N(C(=O)CCC(=O)NCc1ccccc1F)CC(C)O2 (stereo unspecified) | – | -1.52% (inactive) |
| CCN(C(=O)Cn1c(=O)nc(-c2ccccc2)c2cc(Cl)ccc21)c1cccc(C)c1 | – | 6.33% (inactive) |
| C=C1CCN(C(CC(C)C)C(=O)N2CCOCC2)S(=O)(=O)c2ccccc21 (stereo unspecified) | – | -22.3% (inactive) |
| O=[N+]([O-])c1c(NCCO)cc(Sc2nc3ccccc3s2)c2nonc12 | 15.8 µM (active) | – |
| COc1ccccc1CN1CCC(CNC(=O)c2cnn(-c3ccccc3Cl)c2C2CCN(C(=O)OC(C)(C)C)CC2)CC1 | – | -60.3% (inactive) |
| Cc1cccc(NC(=O)Cn2c(=O)n(CCC(C)C)c(=O)c3cccnc32)c1 | – | 0.34% (inactive) |
